Results filed as inconclusive are left out. Active and inactive are the calls of the source. Calls follow the shape of the dose curve; as a rule, active = well fitted curve in the direction sought with a large enough effect in the repeat runs; inconclusive = weak or mixed curves; inactive = no such curve, though single readings can be large; an effect the other way counts as inactive or inconclusive.
Tests used:
[1] = A CellTox Green Cytotoxicity Assay to monitor cytotoxicity in HEK293 cells - 40 hour (AID 1224871); also: nearly all actives have a fitted effect of over 45% in size; also: potency is read from the fitted curve at half-maximal effect
Method in brief: (§1)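 Read-out: fluorescence of a cell-impermeant cyanine dye staining DNA of dead cells, proportional to cytotoxicity. HEK293, 600 cells/well with reagent, compound (23 nL DMSO) added after 5 h; reads at 0, 8, 16, 24, 32, 40 h.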

[2] = qHTS RealTime-Glo MT Cell Viability Assay in HEK293 cells - 16 hour (AID 1224872); also: nearly all actives have a fitted effect of over 50% in size; also: potency is read from the fitted curve at half-maximal effect; as to activity change, negative = cytotoxicity: top concentration of the series differs between compounds
Method in brief: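 HEK293 cells seeded with NanoLuc/prosubstrate reagent, rested 5 h at 37 C, then dosed and kept at 37 C up to 40 h. Nonlytic real-time luminescence from viable cells read at 0, 8, 16, 24, 32 and 40 h.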

[3] = qHTS RealTime-Glo MT Cell Viability Assay in HepG2 cells - 8 hour (AID 1224873); also: nearly all actives have a fitted effect of over 55% in size
Method in brief: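 Real-time viability: cells seeded at 600 per well together with NanoLuc and cell-permeant prosubstrate, compounds added after 5 h incubation. Luminescence tracked at 0, 8, 16, 24, 32 and 40 h of exposure.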

[4] = A CellTox Green Cytotoxicity Assay to monitor cytotoxicity in HEK293 cells - 24 hour (AID 1224875); also: series mostly up to about 77 µM; nearly all actives have a fitted effect of over 45% in size
Method in brief: as §1

[5] = qHTS RealTime-Glo MT Cell Viability Assay in HepG2 cells - 32 hour (AID 1224877); also: nearly all actives have a fitted effect of over 55% in size; also: potency is read from the fitted curve at half-maximal effect
Method in brief: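 HepG2 cells (600/well) were dispensed with RealTime-Glo reagents, incubated 5 h at 37 °C, then treated with compounds in DMSO for up to 40 h. Nonlytic NanoLuc luminescence reflecting viable cells was read at each stated time point.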

[6] = qHTS RealTime-Glo MT Cell Viability Assay in HEK293 cells - 0 hour (AID 1224880); also: top concentration of the series differs between compounds; nearly all actives have a fitted effect of over 45% in size
Method in brief: (§2)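 Luminescence readout at each listed time point; HEK293, 600 cells/well, RealTime-Glo MT reagent added with cells; compounds pinned (23 nL in DMSO) after 5 h at 37 C; continuous culture at 37 C.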

[7] = A CellTox Green Cytotoxicity Assay to monitor cytotoxicity in HepG2 cells - 16 hour (AID 1224876); also: nearly all actives have a fitted effect of over 45% in size; also: potency is read from the fitted curve at half-maximal effect
Method in brief: (§3)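 HepG2, 600 cells/well premixed w/ CellTox Green; 5 h settle, 37 C/5% CO2; pintool cpd add (DMSO); 37 C, 40 h; fluorescence read at 0, 8, 16, 24, 32, 40 h.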

[8] = A CellTox Green Cytotoxicity Assay to monitor cytotoxicity in HepG2 cells - 24 hour (AID 1224878); also: nearly all actives have a fitted effect of over 45% in size; also: potency is read from the fitted curve at half-maximal effect
Method in brief: as §3

[9] = A CellTox Green Cytotoxicity Assay to monitor cytotoxicity in HepG2 cells - 40 hour (AID 1224879); also: nearly all actives have a fitted effect of over 40% in size; also: potency is read from the fitted curve at half-maximal effect
Method in brief: as §3

[10] = qHTS RealTime-Glo MT Cell Viability Assay in HEK293 cells - 40 hour (AID 1224874); conditions: RealTime-Glo luminescence; max response: hits give low values; also: nearly all actives have a fitted effect of over 50% in size; also: potency is read from the fitted curve at half-maximal effect
Method in brief: as §2
% is scaled to controls: 0 for no effect and ±100 for the full control effect.

O=C1[C@@H]2[C@H]3CC[C@H](C3)[C@@H]2C(=O)N1CCCCN1CCN(c2ncccn2)CC1
inactive: Potency [1] | Potency [2] | Potency [3] | Potency [4] | Potency [5] | Potency [6]

CCCc1nc2c(C)cc(-c3nc4ccccc4n3C)cc2n1Cc1ccc(-c2ccccc2C(=O)O)cc1
inactive: Potency [1] | Potency [4] | Potency [7] | Potency [5] | Potency [8] | Potency [9] | Potency [6]

CC(C)c1ccc(C#N)cc1
inactive: Potency [1] | Potency [3] | Potency [4] | Potency [5] | Potency [9] | Potency [6]
active: Potency [10] 15.5 µM

COc1ccc(-c2cc(C(F)F)nn2-c2ccc(S(N)(=O)=O)cc2)cc1F
inactive: Potency [1] | Potency [3] | Potency [4] | Potency [7] | Potency [8] | Potency [9] | Potency [6]

O=C(C(=O)c1ccco1)c1ccco1
inactive: Potency [1] | Potency [3] | Potency [4] | Potency [7] | Potency [5] | Potency [8] | Potency [9] | Potency [6]

CCOC(=O)c1c(N)sc2c1CCN(Cc1ccccc1)C2
inactive: Potency [1] | Potency [3] | Potency [4] | Potency [7] | Potency [5] | Potency [8] | Potency [9] | Potency [6]

O=C(O)CCC(=O)OC[C@@H](NC(=O)C(Cl)Cl)[C@H](O)c1ccc([N+](=O)[O-])cc1
active: Potency [1] 21.3 µM | Potency [7] 9.52 µM | Potency [8] 19 µM | Potency [9] 19 µM
inactive: Potency [2] | Potency [3] | Potency [5] | Potency [6]

C[C@@H]1[C@H](O)[C@@H](C)/C=C/C=C\C=C\C=C\C=C\C=C\C=C\[C@H](O[C@@H]2O[C@H](C)[C@@H](O)[C@H](N)[C@@H]2O)C[C@@H]2O[C@](O)(C[C@@H](O)C[C@@H](O)[C@H](O)CC[C@@H](O)C[C@@H](O)CC(=O)O[C@H]1C)C[C@H](O)[C@H]2C(=O)O (stereo in doubt)
inactive: Potency [2] | Potency [3] | Potency [7] | Potency [5] | Potency [8] | Potency [9] | Potency [6]

CCC(Cl)CC(Cl)C(Cl)C(Cl)C(Cl)C(C)Cl (centres undefined)
inactive: viability change, negative = cytotoxic [3] 0.0251% [at 15.8 µM] | cytotoxicity increase [7] 7.76% [at 15.8 µM] | activity change, negative = cytotoxic [5] -0.891% [at 15.8 µM] | cytotoxicity [8] 2.51% [at 15.8 µM] | cytotoxicity increase [9] 0.801% [at 15.8 µM]

C=Cc1ccc(OC(C)=O)cc1
inactive: Potency [2] | Potency [3] | max response [10] 18.3% | Potency [4] | Potency [7] | Potency [8] | Potency [9] | Potency [6]

CNS(=O)(=O)c1cc(C(=O)N2CCC(CCN3C4CCC3CC(n3c(C)nc5ccccc53)C4)(c3cccc(F)c3)CC2)c(Cl)cc1F (centres undefined)
active: Potency [2] 4.36 µM | Potency [10] 4.36 µM
inactive: Potency [1] | Potency [4] | Potency [7] | Potency [8] | Potency [9] | Potency [6]

c1ccc(CCCc2ccncc2)cc1
active: Potency [7] 12.3 µM
inactive: Potency [3] | max response [10] -19.7% | Potency [6]

CCCCCCCC(=O)OCCCCCC
inactive: Potency [1] | Potency [3] | Potency [4] | Potency [7] | Potency [5] | Potency [8] | Potency [9] | Potency [6]
active: Potency [10] 3.47 µM

O=C1c2ccccc2C(=O)c2c(O)ccc(O)c21
inactive: Potency [2] | Potency [3] | max response [10] 5.32% | Potency [5] | Potency [6]
active: Potency [7] 24.5 µM | Potency [8] 24.5 µM | Potency [9] 24.5 µM

CC(C)COC(=O)c1ccc(O)cc1
inactive: Potency [3] | Potency [7] | Potency [6]

CO[C@@H]1[C@@H](OC)[C@H](C)[C@@](O)(CC(=O)O)O[C@H]1[C@H](C)[C@H]1O[C@@]2(CC[C@@](C)([C@H]3CC[C@@](C)([C@@H]4O[C@@H]([C@H]5O[C@](C)(O)[C@H](C)C[C@@H]5C)C[C@@H]4OC4C[C@H](OC)[C@@H](OC)[C@H](C)O4)O3)O2)C[C@H](O)[C@H]1C (some centres undefined)
inactive: Potency [4] | Potency [6]
active: Potency [1] 4.77 µM | Potency [2] 5.35 µM | Potency [10] 2.39 µM | Potency [5] 5.35 µM | Potency [8] 12 µM | Potency [9] 6.74 µM

CCCCCCCC/C=C\CCCCCCCC(=O)OCCO
inactive: Potency [1] | Potency [3] | max response [10] -0.425% | Potency [4] | Potency [7] | Potency [8] | Potency [9] | Potency [6]

CC/C=C\C/C=C\C/C=C\CCCCCCCC(=O)OCC
inactive: Potency [2] | Potency [3] | max response [10] -15.2% | Potency [4] | Potency [7] | Potency [5] | Potency [8] | Potency [9]

O=C(CCS)OCC(COC(=O)CCS)(COC(=O)CCS)COC(=O)CCS
inactive: Potency [1] | Potency [3] | Potency [4] | Potency [7] | Potency [5] | Potency [8] | Potency [9] | Potency [6]

Cc1ccc2c(c1[N+](=O)[O-])C(=O)c1ccccc1C2=O
inactive: Potency [1] | Potency [3] | Potency [4] | Potency [7] | Potency [5] | Potency [8] | Potency [9]
active: Potency [10] 0.958 µM

Nc1cccc2c(N)cccc12
inactive: Potency [1] | Potency [4] | Potency [7] | Potency [5] | Potency [8] | Potency [6]

CC(CN(CCN(CC(C)OCCO)CC(C)OCCO)CC(C)OCCO)OCCO (centres undefined)
active: Potency [2] 18.8 µM
inactive: Potency [3] | Potency [4] | Potency [7] | Potency [6]

COc1cc(NCc2ccc3nc(N)nc(N)c3c2C)cc(OC)c1OC
inactive: Potency [1] | Potency [3] | Potency [4] | Potency [7] | Potency [5] | Potency [8] | Potency [9] | Potency [6]
active: Potency [10] 0.0239 µM

COC(=O)C1=C(C)NC(C)=C(C(=O)OC(C)(C)CN(C)CCC(c2ccccc2)c2ccccc2)C1c1cccc([N+](=O)[O-])c1 (centres undefined)
inactive: Potency [1] | Potency [2] | max response [10] -18% | Potency [4] | Potency [7] | Potency [8] | Potency [9] | Potency [6]

O=C(Oc1ccccc1)c1ccc2ccccc2c1O
inactive: Potency [1] | Potency [3] | max response [10] -20.6% | Potency [4] | Potency [5] | Potency [9] | Potency [6]

CCCCCCCC(=O)Oc1c(Br)cc(C#N)cc1Br
active: Potency [2] 38.8 µM
inactive: Potency [3] | Potency [4] | Potency [7] | Potency [5] | Potency [8] | Potency [9] | Potency [6]

CC(=O)OCCC(C)CC(C)(C)C (centres undefined)
inactive: Potency [2] | Potency [3] | Potency [4] | Potency [7] | Potency [8] | Potency [9] | Potency [6]

COc1cc(S(=O)(=O)Nc2ccccc2)c(OC)cc1N
inactive: Potency [1] | Potency [2] | max response [10] -20.8% | Potency [4] | Potency [7] | Potency [8] | Potency [9] | Potency [6]

Cc1cc(CCCOc2c(C)cc(-c3noc(C(F)(F)F)n3)cc2C)on1
inactive: Potency [1] | Potency [3] | Potency [4] | Potency [7] | Potency [8] | Potency [9] | Potency [6]

CCCCCCCCCCCCCCN(C)C
inactive: cytotoxicity increase [1] -34.7% [at 15.8 µM] | viability change, negative = cytotoxic [3] -0.602% [at 15.8 µM] | max response [10] -29.2% | activity change [4] -31.5% [at 15.8 µM, hits give high values] | cytotoxicity increase [7] -1.78% [at 15.8 µM] | cytotoxicity [8] -3.33% [at 15.8 µM] | cytotoxicity increase [9] -7.14% [at 15.8 µM] | activity change, negative = cytotoxicity [6] 0% [at 15.8 µM]

Oc1ccc2c(c1)Cc1ccccc1-2
active: Potency [2] 21.9 µM | Potency [10] 19.5 µM
inactive: Potency [3] | Potency [4] | Potency [5] | Potency [6]

CNCc1ccc(NC(=O)c2c[nH]c3c2C(=O)CCC3)cc1
inactive: Potency [1] | Potency [3] | Potency [4] | Potency [7] | Potency [5] | Potency [8] | Potency [9] | Potency [6]

Nc1ccc(F)cc1
inactive: Potency [2] | Potency [3] | Potency [4] | Potency [7] | Potency [5] | Potency [8] | Potency [9] | Potency [6]

COC(=O)Nc1nc2ccc(C(=O)C3CC3)cc2[nH]1
inactive: Potency [1] | Potency [3] | Potency [4] | Potency [7] | Potency [5] | Potency [8] | Potency [6]
active: Potency [9] 0.848 µM

c1ccc(CNc2ncnc3c2ncn3C2CCCCO2)cc1 (centres undefined)
inactive: Potency [1] | Potency [3] | Potency [4] | Potency [7] | Potency [5] | Potency [8] | Potency [9] | Potency [6]
